Screening data (PubChem)
Pf Dd2 growth: blocks growth of Plasmodium falciparum Dd2 parasites | P. falciparum Dd2 growth, SYBR Green, 72 h; hits give low values | activity change, % at 10 µM | 94,000 compounds, 2.3% hits; in the data active = activity change below about -80%; inconclusive = no clear call, values can overlap the other calls
C diff HTS: blocks growth of Clostridium difficile | AID 1259249 | 86,000 compounds, 0.25% hits | growth activity, negative = inhibition, % at 16 µg/mL (by protocol) | Clostridium difficile clinical isolate growth, OD600, 24 h; hits give low values;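 active = mean growth activity at or below -80% and every replicate also at or below -80%; inconclusive = mean at or below -80% but some replicate above -80%; inactive = mean growth activity above -80%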;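 also: 0% = DMSO wells and -100% = levofloxacin 16 µg/mL wells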
Numbers without * were called inactive; ? = inconclusive; / = not tested or not shown. Rows were chosen to be rich in hits. Some 2.3% of all compounds tested hit in one or more screens of this group.

SMILES	Pf Dd2 growth	C diff HTS
CCC(=O)N[C@@H]1C=C[C@H](CC(=O)NCC2CCCCC2)O[C@@H]1CO	-11	/
COc1ccc(CN(C)C[C@H]2OCCCC[C@H](C)Oc3ccc(NC(=O)Nc4ccc(F)cc4)cc3C(=O)N([C@H](C)CO)C[C@H]2C)cc1	-81*	18
CCCN1[C@H](CO)[C@H](c2ccc(C3=CCCC3)cc2)[C@H]1CN(C(C)=O)C1CCCC1	-95*	3
C[C@H](CO)N1C[C@H](C)[C@H](CN(C)C(=O)[C@H](C)c2ccccc2)OCc2ccccc2-c2c(n(C)c3ccccc23)C1=O	-91*	5
CN(C)C(=O)c1ccc(-c2ccc3c(c2)[C@H]2[C@H](CCN2Cc2ccc4c(c2)OCO4)[C@@H](CO)N3)cc1	-54	67
C[C@H](CO)N1C[C@H](C)[C@@H](CN(C)C(=O)CCC(F)(F)F)OCc2ccccc2-c2ccccc2C1=O	34	-2
O=C(C[C@@H]1C[C@@H]2c3cc(NC(=O)Cc4ccncc4)ccc3O[C@@H]2[C@H](CO)O1)NCc1ccccc1	-39	/
CCCNC(=O)N1CCC2(CC1)CN(Cc1cccc(OC)c1)[C@H](CO)c1[nH]c3cc(OC)ccc3c12	-74	2
C[C@@H]1CN([C@@H](C)CO)C(=O)c2c(c3ccccc3n2C)-c2ccccc2CO[C@@H]1CN(C)Cc1ccc(Oc2ccccc2)cc1	-87*	8
Cc1noc(C)c1S(=O)(=O)N(C)C[C@H]1OCCCC[C@@H](C)Oc2ccc(NC(=O)CCCCCC(=O)Nc3ccccc3N)cc2C(=O)N([C@@H](C)CO)C[C@@H]1C	-81*	-3
C[C@@H]1CN([C@@H](C)CO)C(=O)c2cc(C#Cc3ccccc3)cnc2O[C@H]1CN(C)C(=O)CCN1CCCCC1	-88*	7
C[C@@H]1CN([C@H](C)CO)C(=O)c2cccc(NC(=O)Nc3ccc4c(c3)OCO4)c2O[C@@H]1CN(C)C(=O)Nc1ccc2c(c1)OCO2	-64	-1
COc1ccc2c3c(n(C)c2c1)[C@H](CO)N(C(=O)Cc1ccccn1)CC31CCN(CC2CCOCC2)CC1	3	-2
C[C@@H]1CCCCO[C@H](CN(C)CC2CC2)[C@H](C)CN([C@@H](C)CO)C(=O)c2cc(NC(=O)Nc3ccc(C(F)(F)F)cc3)ccc2O1	-80*	6
COc1cccc(CN2[C@H](CO)[C@@H](c3ccccc3)C23CN(Cc2ccccc2OC)C3)c1	-90*	20
COCC(=O)Nc1ccc2c(c1)C(=O)N(C)C[C@H](OC)[C@H](C)CN(Cc1cccc(F)c1)[C@@H](C)CO2	-82*	/
COc1ccc(S(=O)(=O)N(C)C[C@H]2Oc3c(NC(=O)CCCCCC(=O)Nc4ccccc4N)cccc3C(=O)N([C@H](C)CO)C[C@@H]2C)cc1	-49	-1
C[C@@H]1CN([C@@H](C)CO)S(=O)(=O)c2ccc(C#CC3CCCC3)cc2O[C@@H]1CN(C)C(=O)Cc1ccncc1	-32	-1
C[C@H](C(=O)N(C)C[C@H]1OCc2ccccc2-c2c(n(C)c3ccccc23)C(=O)N([C@H](C)CO)C[C@@H]1C)c1ccccc1	-51	26
CO[C@@H](CN(C)C(=O)c1ccccc1F)[C@@H](C)CN([C@H](C)CO)S(=O)(=O)c1ccc(C)cc1	5	/
C[C@@H]1CCCCO[C@H](CN(C)S(=O)(=O)c2ccc(Cl)cc2)[C@H](C)CN([C@@H](C)CO)C(=O)c2cc(NC(=O)Nc3ccc(C(F)(F)F)cc3)ccc2O1	-57	0
COc1ccc2c3c([nH]c2c1)[C@H](CO)N(Cc1ccccc1F)CC31CN(C)C1	-53	-2
O=C(c1cccnc1)N1CCCCN2[C@H](C1)[C@H](c1ccc(C#Cc3ccccc3)cc1)[C@@H]2CO	14	-8
O=C(Nc1ccccc1)N1C[C@H]2[C@@H](c3ccccc31)[C@@H](CO)N2Cc1ccccc1Cl	-14	3
COc1ccc(CN(C)C[C@@H]2Oc3c(NC(=O)c4ccc(-c5nccs5)cc4)cccc3C(=O)N([C@H](C)CO)C[C@H]2C)cc1	-84*	-12
SMILES	Pf Dd2 growth	C diff HTS
C[C@@H]1CN([C@H](C)CO)C(=O)c2cc(NC(=O)C3CCCCC3)ccc2O[C@@H](C)CCCCO[C@H]1CN(C)Cc1ccncc1	-12	-4
CC(=O)N1CC[C@@H]2[C@@H](CO)Nc3ccc(C#Cc4ccccc4F)cc3[C@@H]21	-83*	-1
COc1ccc(NC(=O)N2CCCCN3[C@H](CO)[C@H](c4ccc(C#Cc5ccccn5)cc4)[C@@H]3C2)cc1	?	-6
C[C@@H]1CN([C@@H](C)CO)C(=O)c2cc(NC(=O)Nc3cccc4ccccc34)ccc2O[C@@H](C)CCCCO[C@@H]1CN(C)Cc1ccc2c(c1)OCO2	-90*	/
COc1ccc(C#Cc2ccc3c(c2)[C@@H]2[C@@H](CCN2C(=O)C2CCCC2)[C@H](CO)N3)cc1	-84*	3
CCCNC(=O)[C@@H]1[C@@H](CO)[C@@H]2Cn3c(ccc(-c4cccc(F)c4)c3=O)[C@H]1N2C(C)=O	4	-6
c1cc(CN2[C@@H]3CNC[C@H]2C3c2ccc(-c3ccncc3)cc2)cc(-c2ccncc2)c1 (stereo not given in full)	-76	4
CC=Cc1ccc2n(c1=O)C[C@H]1[C@H](CO)[C@@H](C(=O)NC3CCC3)N(CCC(F)(F)F)[C@@H]21 (mixture of isomers)	-1	20
CCCN(C)C[C@H]1OCCCC[C@@H](C)Oc2ccc(NC(=O)Nc3ccc4c(c3)OCO4)cc2C(=O)N([C@H](C)CO)C[C@@H]1C	-86*	5
O=C(C[C@H]1CC[C@H]2[C@@H](COC[C@H](O)CN2C(=O)Nc2ccc(C(F)(F)F)cc2)O1)NCC1CCCCC1	-14	-42
CO[C@@H]1CN(C)C(=O)c2cc(NC(=O)c3ccccc3F)ccc2OC[C@H](C)N(C(=O)c2ccccc2F)C[C@H]1C	-34	/
C[C@H]1CN([C@@H](C)CO)C(=O)c2c(c3ccccc3n2C)-c2ccccc2CO[C@H]1CN(C)S(=O)(=O)c1cccs1	-39	-5
COc1ccc(C#Cc2ccc([C@@H]3[C@H](CO)N4CCCCN(C(=O)Nc5ccccc5F)C[C@@H]34)cc2)cc1	-82*	15
CCCN(C)C[C@@H]1OCCCC[C@H](C)Oc2ccc(NC(=O)NC3CCCCC3)cc2C(=O)N([C@@H](C)CO)C[C@@H]1C	/	2
C[C@@H]1CN([C@H](C)CO)C(=O)c2cc(NC(=O)Nc3ccc(F)cc3)ccc2O[C@@H](C)CCCCO[C@@H]1CN(C)S(=O)(=O)c1ccccc1	-82*	9
C[C@H]1CCCCO[C@@H](CN(C)S(=O)(=O)c2cn(C)cn2)[C@@H](C)CN([C@@H](C)CO)C(=O)c2cc(NC(=O)Nc3ccc(C(F)(F)F)cc3)ccc2O1	-71	/
C[C@H]1CN([C@@H](C)CO)C(=O)c2cc(NC(=O)Cc3ccccc3)ccc2O[C@H]1CN(C)Cc1ccc(C(=O)Nc2ccccc2N)cc1	-68	2
O=C(Cc1ccccn1)N[C@@H]1C=C[C@H](CC(=O)N2CCCCC2)O[C@H]1CO	0	5
COc1cccc(NC(=O)N2CC(=O)N3[C@H](C2)[C@@H](c2ccc(C#CC4CCCC4)cc2)[C@@H]3CO)c1	-60	-2
CC(C)C#Cc1ccc2c(c1)O[C@H](CN(C)S(=O)(=O)c1cn(C)cn1)[C@@H](C)CN([C@H](C)CO)S2(=O)=O	-17	/
CC(C)c1cn(CC[C@H]2CC[C@@H](NS(=O)(=O)Cc3ccccc3)[C@@H](CO)O2)nn1	17	/
